Most compounds without a hit are left out; they make up all but 0.45% or so of the library.
EPAC1 antag – antagonists of human EPAC1 | EPAC1 GEF assay, Rap1b-BODIPY-GDP exchange fluorescence | Potency, µM (top dose mostly 115 µM), actives largely listed as inhibitors | 360,000 compounds, 0.14% hits | O95398; further: nearly all actives have a fitted effect of over 50% in size
USP2a inh – blocks human ubiquitin-specific protease USP2a | Potency, µM (series often up to 38.3 µM), usual class: inhibitors | AID 463254 | USP2 core, Ub-CHOP2 coupled fluorogenic reporter, 485/531 | 330,000 compounds, 0.01% hits
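USP2 core (10nM final) preincubated 30min RT with compound in 20mM Tris-HCl pH 8.0, 2mM CaCl2, 2mM beta-mercaptoethanol, 0.05% CHAPS; 25nM Ub-CHOP2 plus 25nM reporter substrate added, fluorescence (Ex485/Em531) read after 60min.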
USP1-UAF1 inh – USP1/UAF1 (human) deubiquitinase inhibition. O94782. recombinant USP1/UAF1, Ub-Rhodamine cleavage fluorescence. Potency, µM (highest dose often 57.1 µM), actives largely listed as inhibitors. 390,000 compounds, 0.23% hits. AID 743255; further: nearly all actives have a fitted effect of over 60% in size
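Step one: compound is pinned into 1nM USP1/UAF1 in HEPES pH 7.8 buffer with TCEP. Step two: 15 min room-temperature incubation. Step three: Ub-Rho (150nM final) starts cleavage, tracked by fluorescence over six one-minute reads.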
EPAC1 ag – agonists of human EPAC1. EPAC1 agonist qHTS, biochemical assay; response scale: 100% = response to 6.5 mM cAMP. O95398. AID 720707. Potency, µM (highest dose often 154 µM), most hits filed as activators. 360,000 compounds, 0.073% hits; further: nearly all actives have a fitted effect of over 60% in size
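Nucleotide exchange by EPAC1 (100 nM) on Rap1B–BODIPY-GDP (250 nM) in the presence of 50 uM GDP is tracked fluorescently at 480/540 nm over 30 min. Signals are normalized to a 6.5 mM cAMP control.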
EPAC2 ag – activates human EPAC2 exchange factor; EPAC2 activation, biochemical qHTS; response scale: 100% = 6.5 mM cAMP response; 360,000 compounds, 0.079% hits; Potency, µM (top dose mostly 154 µM), hits mostly activators; AID 720711; further: nearly all actives have a fitted effect of over 50% in size
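Guanine nucleotide exchange by EPAC2 is measured as reduced fluorescence of BODIPY-GDP once it is released from 250 nM Rap1B. Plates are read kinetically for 30 min at room temperature; results are scaled to 6.5 mM cAMP.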
EPAC2 antagonist – blocks human EPAC2 exchange factor. EPAC2 GEF exchange of Rap1B-BODIPY-GDP, fluorescence. Q8WZA2. AID 720708. 360,000 compounds, 0.18% hits. Potency, µM (doses to about 114 µM), actives largely listed as inhibitors; further: nearly all actives have a fitted effect of over 45% in size
A number is an active result; 0 = inactive; ? = inconclusive; - = not tested or not shown. The call rests on the fitted dose curve; in most records, active means well fitted curve in the direction sought with a large enough effect; inconclusive means small, poorly fitted or top-dose-only effect, or another doubt; inactive means no such curve, though single readings can be large; an effect the other way counts as inactive or inconclusive.

SMILES | EPAC1 antag | USP2a inh | USP1-UAF1 inh | EPAC1 ag | EPAC2 ag | EPAC2 antagonist
CCOc1ccc(-c2cc(C(=O)NCCc3ccccc3)c3c(-c4ccc(C)cc4)[nH]nc3n2)cc1 | - | - | 0 | - | - | -
Cc1ccc(SCc2cc(=O)c3c(=O)n(-c4ccccc4)[nH]c3[nH]2)cc1 | 79.4µM | ? | 0 | 0 | 0 | 0
CCOc1ccccc1N(C)C(=O)NCc1noc2ccccc12 | - | - | 0 | - | - | -
O=c1c(O)cccc2cc(O)c(O)c(O)c12 | 13µM | 0 | ? | 0 | 0 | 0
COc1cc([N+](=O)[O-])ccc1-c1ccc(/C=C2\C(=O)ON=C2c2ccccc2)o1 | 0 | - | 0 | 0 | 0 | 50µM
COC(=O)c1sc(-c2ccc(C(C)(C)C)cc2)cc1NC(=O)c1ccccc1C(=O)O | 56µM | 0 | 28µM | 0 | 0 | 0
N#CC1=C(N)SC(N)=C(C#N)C1c1cccc(Oc2ccccc2)c1 | 0 | 0 | 0 | 0 | 0 | 50µM
N#C/C(=C\c1ccc(N2CCCCC2)o1)C(=O)Nc1cccc(Br)c1 | 0 | 0 | 28.2µM | ? | ? | 0
CN(Cc1ccccc1)C(=O)CN1CCN(S(=O)(=O)c2ccc(Cl)c(Cl)c2)CC1 | 0 | 0 | 0 | 0 | 0 | 0
O=C(Nc1c(-c2ccccc2)[nH][nH]c1=O)c1ccc2c(c1)OCO2 | 0 | - | - | 0 | 0 | 0
COCCCNC(=O)C(C#N)c1nc2ccccc2nc1N1CCN(Cc2ccccc2)CC1 (stereo not drawn) | 0 | ? | 0 | 0 | 0 | 79µM
CCOC(=O)C1(C)CCCN(C(=O)c2cccnc2)C1 (stereo not drawn) | 0 | - | - | 0 | 0 | 0
Cc1cc(S(=O)(=O)N2CCN(CC(=O)N(C)Cc3ccccc3)CC2)ccc1Br | 0 | 0 | 0 | 63µM | 0 | 0
CC(=O)Oc1ccc(N2C(=O)C3C(C2=O)C(C(=O)c2ccc(Cl)cc2)N2CCCC32)cc1 (stereo not drawn) | 0 | 0 | 22µM | 0 | 0 | 0
CC(=O)Nc1c(S(=O)(=O)c2ccccc2)c2nc3ccccc3nc2n1Cc1ccccc1 | 0 | 0 | 0 | 0 | 0 | 0
Cn1cnnc1Sc1ccc(/C=C(\CCC(=O)O)c2nc3ccccc3s2)cc1[N+](=O)[O-] | 0 | 0 | 0 | 0 | 0 | 0
COc1ccc(NC(=O)c2cn3c4c(ccc(Cl)c4c2=O)OC(C)C3)cc1OC (stereo not drawn) | - | - | 0 | - | - | -
COC1=C(N)C(=O)c2nc(C)ccc2C1=O | 0 | - | 7.1µM | 0 | 0 | 0
CCOC(=O)[C@]12CCCC=C1N(Cc1ccc3c(c1)OCO3)C(=O)[C@H](CC(=O)NCCC(C)C)C2 | 0 | - | - | 0 | 0 | 0
Cc1ccc(-c2nc3ccc(Cl)cn3c2Cc2cccc(Cl)c2)cc1 | 0 | - | - | 0 | 0 | 0
Cc1cc(C)c2c(=O)cc(CSc3nnc(-c4ccccc4)n3C)[nH]c2c1 | - | - | 0 | - | - | -
CNc1ccc(/C=C(\CCC(=O)O)c2nc3ccccc3s2)cc1[N+](=O)[O-] | 45µM | 0 | 0 | ? | 0 | 0
O=c1oc2ccccc2nc1/C=C(O)/C=C\c1ccccc1 | 0 | 0 | ? | 0 | 63µM | 0
COc1cc2c(c(OC)c1OC)C(c1ccc3c(c1)OCO3)CC(=O)O2 (stereo not drawn) | 0 | 0 | 0 | 0 | 0 | 40µM
Cc1cc2ccccn2c1C(=O)c1ccc([N+](=O)[O-])cc1[N+](=O)[O-] | 0 | 0 | 0 | 0 | 0 | 0
SMILES | EPAC1 antag | USP2a inh | USP1-UAF1 inh | EPAC1 ag | EPAC2 ag | EPAC2 antagonist
COCC(=O)Oc1c(Sc2ccccc2[N+](=O)[O-])c(C)nn1C(C)(C)C | 0 | 0 | 0 | 0 | 0 | 56.2µM
Cc1csc(NC(=O)CSc2sc3c(O)cc(=O)[nH]c3c2C#N)n1 | 50µM | 0 | ? | 0 | 0 | 0
O=C(Nc1ccc2nc(-c3ccccc3)[nH]c2c1)c1cccs1 | 0 | 0 | 0 | 0 | 0 | 0
O=C1C=C(Nc2ccccc2O)c2ccccc2C1=O | 0 | 0 | 18µM | 0 | 0 | 0
O=C1CCCC2=C1C(c1ccc(Br)cc1)c1c([nH]c(=S)[nH]c1=O)N2 (stereo not drawn) | 0 | 0 | 0 | 0 | 0 | 0
Cc1cc(C)c(Nc2cc(S(=O)(=O)O)c(N)c3c2C(=O)c2ccccc2C3=O)c(C)c1 | 50.1µM | 0 | ? | 0 | 0 | ?
COCCNc1nc(Nc2ccc(Cl)cc2F)c2sccc2n1 | 0 | - | - | 0 | 0 | ?
CCOC(=O)/C=C(\C)Sc1cc(O)c2ccccc2c1O | ? | 0 | 7.9µM | 0 | 0 | 45µM
Cc1ccc(S(=O)(=O)c2c(N)n(-c3ccccc3)c3nc4ccccc4nc23)cc1 | 0 | 0 | 0 | 0 | 0 | 0
CCC1=NN(C(=O)c2ccc(Br)cc2)C(O)(c2ccccc2)C1 (stereo not drawn) | 0 | 0 | 0 | 112µM | 0 | 0
Cc1ccc(C)c(CN2C(=O)c3ccccc3S(=O)c3ccc(C(=O)N4CCCCC4)cc32)c1 (stereo not drawn) | - | - | 0 | - | - | -
CCCC1C2CN(C(C)C)CC=C2C(C#N)=C(N)C1(C#N)C#N (stereo not drawn) | ? | 0 | ? | 63µM | 56µM | 35µM
CCOC(=O)/C(=C/C=C1\Sc2cc(C)c(C)cc2N1CC)C(C)=O | 0 | ? | 25µM | 0 | 0 | 0
COc1ccccc1OCC(=O)Nc1cccc(S(=O)(=O)NC2=NCCCCC2)c1 | 0 | 0 | 0 | ? | 0 | 0
O=C(Nc1c(-c2ccc3c(c2)OCO3)[nH][nH]c1=O)c1ccccc1 | 35µM | - | - | 0 | 0 | ?
CN(C)c1ccc(C(=O)OCC(=O)Nc2ccc(S(N)(=O)=O)cc2)cc1 | 50µM | 0 | ? | ? | 0 | 50µM
CN1C(=O)c2cccc3c(Cl)ccc(c23)C1=O | 0 | 0 | 0 | 0 | 0 | 0
O=C(Cc1nc2ccccc2[nH]c1=O)c1ccccc1 | 0 | 0 | 32µM | 0 | ? | 0
O=C(NC(c1ccc(-c2ccccc2)cc1)c1cnccn1)C1CCN(Cc2ccc3c(c2)OCO3)CC1 (stereo not drawn) | 0 | - | - | 0 | 0 | 0
CCOC(=O)c1ccc(N2C(=O)[C@@H](c3ccccc3)[C@H]2c2ccccc2)cc1 | 0 | 0 | 0 | 0 | 0 | 0
CC(/C=C1\SC(=S)N(NS(=O)(=O)c2ccccc2)C1=O)=C\c1ccccc1 | 39.8µM | 0 | ? | 0 | 0 | 50.1µM
O=C(NCCCN1CCCCCC1)c1ccc(CS(=O)(=O)Cc2ccccc2F)o1 | 0 | 0 | 0 | 0 | 0 | 0
O=C1NC(=S)S/C1=C/c1ccc(N2CCOCC2)o1 | 0 | 0 | ? | 0 | 0 | 0
Cc1ccc2c(c1)c(/C=C/c1cc[n+](C)cc1)c(C)n2C | 0 | ? | 22.4µM | ? | ? | 0
CC(/C=C1\SC(=S)N(NS(=O)(=O)c2ccc(C)cc2)C1=O)=C\c1ccccc1 | 39.8µM | 0 | ? | 0 | 0 | 35.5µM
CCOC(=O)[C@]12CCC=C1N(Cc1cccc3ccccc13)C(=O)[C@H](CC(=O)NCC1CCCCC1)C2 | 0 | - | - | 0 | 0 | 0

Assay outcomes (PubChem BioAssay)
